The campaign covered roughly 330,000 compounds. About 5,800 (1.8%) were called active. The list comes from a sample in which actives are over-represented; it also holds similar structures and randomly drawn compounds. Unmarked numbers belong to inactive results.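 How the source made its calls: active means inhibition above about 50% at the single tested dose (limit read from the data); inactive means the rest.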
Molecular target: Sentrin-specific protease 6 (Homo sapiens) (UniProt Q9GZR1)
Assay: inhibition of human SENP6 catalytic domain – biochemical, luminescence, uHTS, primary screen (AID 2599);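 further: plate controls were DMSO wells with enzyme for no effect and DMSO wells lacking enzyme for full effect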
Conditions: Recombinant SENP6 catalytic domain, aminoluciferin luminescence; at 10 µM; active compounds read high

Chain of Sentrin-specific protease 6 (Homo sapiens) (Q9GZR1 628-1112 limits assumed): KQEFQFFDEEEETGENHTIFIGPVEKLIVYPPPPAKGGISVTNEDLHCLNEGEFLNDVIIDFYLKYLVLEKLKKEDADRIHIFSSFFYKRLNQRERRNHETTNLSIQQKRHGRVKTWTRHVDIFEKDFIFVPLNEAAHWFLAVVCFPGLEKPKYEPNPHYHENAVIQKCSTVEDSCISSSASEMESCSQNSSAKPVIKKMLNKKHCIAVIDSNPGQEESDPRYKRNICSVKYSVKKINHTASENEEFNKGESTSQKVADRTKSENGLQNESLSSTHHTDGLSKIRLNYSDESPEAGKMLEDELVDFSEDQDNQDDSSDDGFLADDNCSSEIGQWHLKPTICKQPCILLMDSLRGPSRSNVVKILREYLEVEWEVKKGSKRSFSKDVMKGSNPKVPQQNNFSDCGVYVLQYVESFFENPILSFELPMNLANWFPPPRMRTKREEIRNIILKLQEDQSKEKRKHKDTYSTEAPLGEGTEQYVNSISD

| SMILES | inhibition |
| --- | --- |
| COc1cc(/C=C/C(=O)OCC(=O)N2CCOCC2)ccc1OCC#N | 2.81% |
| CCOC(=O)c1ccc(Nc2cc3ccccc3c(=O)[nH]2)cc1 | 85.9% (active) |
| COc1ccc2[nH]c(C(=O)Nc3ccccc3Cl)cc2c1 | -36% |
| O=C(COC(=O)c1c2c(nc3ccccc13)CCCC2)c1ccc(Br)s1 | -21.7% |
| Cc1c(C(=O)NCCN(C)C)oc2ccc(S(=O)(=O)N3CCCC3)cc12 | 4.61% |
| O=C(NC1CC1)c1ccc(-c2ccccc2)cc1 | -15.5% |
| CCOc1ccc(N/C=C/C(=O)c2cc(OC)c(OC)c(OC)c2)cc1 | -7.87% |
| Cc1[nH]n(C(N)=S)c(=O)c1N=Nc1ccc(Cl)cc1Cl | 96.1% (active) |
| O=C(Nn1cnc2ccccc2c1=O)c1ccccc1 | -4.91% |
| Cc1cc(C(=O)NNC(=O)c2ccccc2O)c(C)o1 | 0.955% |
| COc1ccc(C(=O)/C=C/Nc2ccccn2)cc1 | 97.2% (active) |
| O=C(COC(=O)Cn1[nH]c(=O)c2ccccc2c1=O)Nc1ncc(Cl)cc1Cl | -4.87% |
| COc1ccccc1-n1nnnc1S(=O)(=O)Cc1ccc(Cl)cc1 | -13.9% |
| Cc1noc(C)c1CSc1nc2cc(S(=O)(=O)N3CCOCC3)ccc2o1 | 3.51% |
| COc1ccc(C(=O)O/N=C(\N)c2ccccn2)cc1[N+](=O)[O-] | 13% |
| CC(Oc1cccc(Cl)c1)C(=O)NC1CC(C)(C)NC(C)(C)C1 (centres undefined) | 0.854% |
| O=C(CN(c1ccc2c(c1)OCCO2)S(=O)(=O)c1ccccc1)Nc1ccc2c(c1)OCO2 | 12.2% |
| CCCCCc1ccc(-c2ccc(OCC)cc2)nc1 | -5.2% |
| CC(=O)Nc1ccc(OC(=O)COc2ccc(Br)cc2)cc1 | -9.28% |
| Cc1cc2nc(SCCN3CCOCC3)[nH]c2cc1C | 1.61% |
| O=C(Nc1ccccc1)c1ccc2c(c1)OCCCO2 | 86.7% (active) |
| O=C1/C(=C/c2cccs2)CCc2ccccc21 | 94.5% (active) |
| C[n+]1ccc(C(=O)NCc2ccccc2)cc1 | -12.9% |
| Cc1nn(C)c(C)c1NS(=O)(=O)c1ccc(OC(F)(F)F)cc1 | 5.85% |
| Cc1cnc(CN(C)C(=O)C2CCC(=O)N(CCc3cccc(F)c3)C2)[nH]1 (centres undefined) | 13.7% |

| SMILES | inhibition |
| --- | --- |
| COc1ccccc1OCc1nc2ccccc2s1 | 94.1% (active) |
| Oc1cc2c(cc1O)CN(C(=S)NCCc1ccc(Cl)cc1)CCC2 | 1.23% |
| CC(=NCc1ccco1)c1c(C(F)(F)F)[nH]n(-c2nc3ccccc3s2)c1=O | 97.8% (active) |
| C=CCN1CCN(C(=O)CCCc2ccccc2)CC1 | 0.31% |
| Clc1ccc(Nc2ccc3ccccc3n2)cc1 | 89.2% (active) |
| COc1cccc(C(=O)c2cc3ccc(O)cc3oc2=O)c1 | 101% (active) |
| CCCN(CCc1ccccc1)C1CCc2c(O)cccc2C1 (centres undefined) | -8.37% |
| FC(F)(F)c1ccc(-n2cn[nH]c2=S)cc1 | -14.6% |
| O=C(O)CS/C(=C\c1ccc(F)cc1)c1nc2ccccc2s1 | -11.1% |
| O=C(CSC(=S)N1CCOCC1)c1ccccc1 | 60.8% (active) |
| CCCCN(CC)C(=O)C1CCCN(S(=O)(=O)c2cccc3nsnc23)C1 (centres undefined) | 8.83% |
| COc1ccc(COC(=O)c2n[nH]c3ccccc23)cc1F | -5.01% |
| C=CCN(CC=C)C(=O)COC(=O)c1n[nH]c2ccccc12 | -20.6% |
| O=C(OCC(=O)N1CCCC1)c1ccco1 | -23.3% |
| O=C(c1ccc2ccccc2n1)N1CCN(c2ccccc2Cl)CC1 | 5.78% |
| CCn1c(=O)cc(SCC(=O)NCCC2=CCCCC2)c2ccccc21 | -1.94% |
| Cc1ccc(NS(=O)(=O)c2c(C)[nH]c(C)c2C(=O)N2CCCCC2)c(C)c1 | -8.53% |
| CNC(=O)c1sc(NCc2ccccc2OC)nc1C | 8.32% |
| CCNC(=O)CC1C(=O)N(c2ccc(OC)cc2)C(=O)N1CCOC (centres undefined) | -17.8% |
| Brc1ccc(-c2noc(-c3ccccc3)n2)o1 | -29.7% |
| O=[N+]([O-])c1ccc2oc(-c3cccc(O)c3)nc2c1 | 65.4% (active) |
| O=C(COC(=O)c1ccccn1)NNC(=O)c1ccc([N+](=O)[O-])cc1 | -1.82% |
| CC(C)Sc1ncnc2c1cnn2-c1ccccc1 | 38.9% |
| COc1cccc(N2CC(C(=O)NCc3n[nH]c(=O)c4ccccc34)CC2=O)c1 (centres undefined) | -13.6% |
| O=C(O)CC(c1ccccc1F)N1Cc2ccccc2C1=O (centres undefined) | -11.5% |

| SMILES | inhibition |
| --- | --- |
| COCc1nnc(NC(=O)c2ccc3c(c2)OCO3)s1 | 13.6% |
| COc1ccc(C2=Nc3cc(C)ccc3OC2)cc1 | 81.7% (active) |
| COc1cc(C(=O)NCC2(c3ccccc3)CCCC2)ccc1OC(C)C | 2.81% |
| O=C(Nc1cccc2ccccc12)c1onc2c1CCCC2 | 84% (active) |
| COc1ccc(NC(=O)CS(=O)(=O)c2ccccc2)cc1 | 13.2% |
| CSCCC(NC(=O)c1ccccc1)C(=O)N1CCN(Cc2ccc(Cl)cc2)CC1 (centres undefined) | -6.84% |
| COc1ccc(CCC(C)N2CCc3ccccc3C2)cc1 (centres undefined) | -16.3% |
| CC(Sc1nnc(COc2ccccc2)n1-c1ccccc1)C(=O)O (centres undefined) | -16.5% |
| O=C(/C=N/O)Nc1ccccc1 | -8.91% |
| O=C(CN1CCN(S(=O)(=O)c2cccc(Cl)c2)CC1)N1CCCCC1 | -12.8% |
| O=C(Nc1ccc2c(c1)OCCO2)c1ccoc1 | -9.58% |
| O=Cc1ccc(Oc2cccc(C(F)(F)F)c2)nc1 | 7.02% |
| Cc1ccc(CNC(=O)CC2Sc3ccccc3NC2=O)cc1 (centres undefined) | -4.12% |
| O=C(Nc1ccncc1)c1ccccc1[N+](=O)[O-] | -15.3% |
| CCCn1nnnc1NCc1ccc(OC)cc1 | -1.58% |
| N#Cc1ccc(C2N=C(c3ccccc3)NO2)cc1 (centres undefined) | 53% (active) |
| COc1ccc(C2=NOC(COC(=O)c3ccc4ccccc4n3)C2)cc1 (centres undefined) | -7.77% |
| Cc1ccc(CN2CC(C(=O)NNC(=O)Cn3ccc(C(F)(F)F)n3)CC2=O)cc1 (centres undefined) | -0.795% |
| O=C(CN1CCCSc2ccccc21)N1CCN(S(=O)(=O)c2cccc(F)c2)CC1 | -22.3% |
| CCn1cc(/C=C(\NC(=O)c2cc(OC)c(OC)c(OC)c2)C(=O)N2CCN(C)CC2)c2ccccc21 | 0.634% |
| N#CC1=C(N)C(C#N)(C#N)[C@H](c2ccsc2)[C@H]2COCC=C12 | -0.527% |
| O=C(Nc1ccccc1-c1nc2ccccc2[nH]c1=O)c1cccs1 | 0.16% |
| O=C(Nc1ccccc1Cc1ccccc1)c1ccc2c(c1)SC1=NS(=O)(=O)CCN12 | -1.13% |
| C(=N\Nc1ccc2ccccc2n1)/c1ccc2c(c1)OCO2 | 91.4% (active) |
| Cc1ccc(NC(=O)C2CC2)cc1S(=O)(=O)N1CCOCC1 | -10.6% |

| SMILES | inhibition |
| --- | --- |
| Cc1ccccc1C(OCCN(C)C)C1CCCCC1 (centres undefined) | -10.8% |
| O=C(Nc1ccc2c(c1)CCC2)c1cccc(S(=O)(=O)N2CCN(c3ccc(F)cc3)CC2)c1 | -2.68% |
| COCCn1nnnc1C(c1cc2ccc(OC)cc2[nH]c1=O)N1CCc2ccccc2C1 (centres undefined) | 72.7% (active) |
| O=C(Nc1ccc(NC(=O)c2cccs2)cn1)c1ccco1 | 22% |
| O=C(NC1CCCCC1)c1ccc(-c2ccc(Cl)cc2)o1 | -2.51% |
| O=C(NCC1CCCO1)c1cc2c(s1)CCCC2 (centres undefined) | 6.51% |
| Cc1[nH]c(C)c(S(=O)(=O)N2CCC(C)CC2)c1C(=O)N1CCCC1 | 0.187% |
| Fc1cccc(Cl)c1COc1ccc(-c2nnco2)cc1 | -29.1% |
| Brc1ccccc1C1N=C(c2ccccc2)NO1 (centres undefined) | 38.9% |
| COc1ccc(-c2cc3ccc(OCc4nn[nH]n4)cc3oc2=O)cc1 | 68.8% (active) |
| COc1ccc(S(=O)(=O)N2CCC(C(=O)NCCC(=O)NCc3cccc(OC)c3)CC2)cc1 | 0.176% |
| COc1cccc(/C=C/c2ccc3ccccc3n2)c1OC(C)=O | 14.1% |
| COc1cccc(C(=O)Nc2ccc(N3CCCC3)cc2)c1 | 97.6% (active) |
| Cc1ccc(Cn2ccc(NC(=O)C3C4CCC(C4)C3C(=O)O)n2)cc1 (centres undefined) | 13.1% |
| CCOC(=O)c1cnc2sccn2c1=O | -5.45% |
| O=C(/C=C/c1cnc2ccccc2n1)NC1CCCCCC1 | -2.57% |
| Cc1nc(NC(=O)c2ccc3c(c2)OCCO3)ccc1Br | 70.9% (active) |
| Cc1ccc2cccc(S(=O)(=O)N3CCN(c4ccccc4F)CC3)c2n1 | -3.25% |
| CCCN(CC(=O)Nc1ccccc1OC)C(=O)CCC(=O)c1ccc(F)cc1 | -2.28% |
| Cc1ccc(NC(=O)c2sccc2C)cc1[N+](=O)[O-] | 82.7% (active) |
| CCOC(=O)[C@H]1[C@H]2COc3cc(OC)ccc3[C@@H]2N2C(=O)CN(Cc3ccc(Cl)cc3)C(=O)[C@@]12C | -7.07% |
| Cc1cccc(-c2noc(CCC(=O)NC3CCCC3)n2)c1 | -13.6% |
| O=S(=O)(Nc1ccc(O)c2ccccc12)c1ccc(OC(F)(F)F)cc1 | 74.9% (active) |
| CC(=O)Nc1ccc(NC(=O)C(NS(=O)(=O)c2ccc3c(c2)OCCO3)C(C)C)cc1 (centres undefined) | 16.7% |
